The values that follow come from article PMC4336329 (PLoS ONE, 2015).

The structures appear in SMILES notation. The whole screen tested about 310,000 compounds, of which about 14,000 (4.5%) showed an effect of 50% or more. Effects have a minus sign here. This is one part of a sample in which strong results are shown more often than they occur.
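Also: peak tail current of the secondary pulse compared with the same well before compound.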

For the test, the target named is human ether-à-go-go-related gene (hERG) potassium channel (human, UniProt Q12809). The experiment in a line: primary screen, population patch clamp on CHO cells stably expressing hERG; higher = less effect of the substance.
Sequence of human ether-à-go-go-related gene (hERG) potassium channel (Q12809 whole entry, looked up): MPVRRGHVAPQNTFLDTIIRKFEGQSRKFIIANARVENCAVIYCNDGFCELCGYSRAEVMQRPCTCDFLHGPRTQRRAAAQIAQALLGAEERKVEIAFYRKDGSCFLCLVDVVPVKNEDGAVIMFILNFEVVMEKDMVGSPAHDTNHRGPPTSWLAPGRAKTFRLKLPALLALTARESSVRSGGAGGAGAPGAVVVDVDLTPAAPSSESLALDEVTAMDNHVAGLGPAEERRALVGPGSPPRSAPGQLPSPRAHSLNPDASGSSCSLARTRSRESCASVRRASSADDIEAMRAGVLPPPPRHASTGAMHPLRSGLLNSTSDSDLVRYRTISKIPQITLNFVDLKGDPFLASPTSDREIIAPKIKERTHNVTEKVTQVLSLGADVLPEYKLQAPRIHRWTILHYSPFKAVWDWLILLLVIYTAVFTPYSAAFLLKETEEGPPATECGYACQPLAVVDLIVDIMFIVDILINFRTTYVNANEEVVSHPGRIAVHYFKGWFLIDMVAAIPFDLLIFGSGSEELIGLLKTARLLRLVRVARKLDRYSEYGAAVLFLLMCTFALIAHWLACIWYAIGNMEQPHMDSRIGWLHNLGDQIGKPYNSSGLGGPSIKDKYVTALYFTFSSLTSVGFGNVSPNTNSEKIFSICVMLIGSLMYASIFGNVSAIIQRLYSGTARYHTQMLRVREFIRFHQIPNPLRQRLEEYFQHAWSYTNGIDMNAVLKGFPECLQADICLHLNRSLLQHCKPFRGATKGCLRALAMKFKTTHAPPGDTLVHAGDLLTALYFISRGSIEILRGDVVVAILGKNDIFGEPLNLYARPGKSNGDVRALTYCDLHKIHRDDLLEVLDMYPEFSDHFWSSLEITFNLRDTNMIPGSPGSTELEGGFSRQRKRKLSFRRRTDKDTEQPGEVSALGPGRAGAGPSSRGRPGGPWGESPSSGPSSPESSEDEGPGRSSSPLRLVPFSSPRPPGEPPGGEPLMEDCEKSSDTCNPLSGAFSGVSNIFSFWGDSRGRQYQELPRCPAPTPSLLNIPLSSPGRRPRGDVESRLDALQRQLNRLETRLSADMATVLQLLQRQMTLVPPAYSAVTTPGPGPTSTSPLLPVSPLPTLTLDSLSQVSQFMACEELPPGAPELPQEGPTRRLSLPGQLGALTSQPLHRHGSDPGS
`CC1=C(OC(=O)C(C)(C)C)C(C)(C)C(c2ccccc2)OC1=O` (centres unmarked): the “hERG current change (%, negative = inhibition) at 10uM” value is reported as -13.4%. As to `CN1CCN(c2nc(-c3ccncc3)nc3ccccc23)CC1`, the “hERG current change (%, negative = inhibition) at 10uM” value is given as -67.4%. As to `CC1=CC(C)(C)Nc2ccc(OC(=O)CN3C(=O)c4ccccc4C3=O)cc21`, the “hERG current change (%, negative = inhibition) at 10uM” value is 15%.

Regarding `CCOc1ccc(NC(=O)COc2ccc3c(c2)CCC3)cc1OC`, the “hERG current change (%, negative = inhibition) at 10uM” value is given as 3.04%. Then `O=C(CCN1CCN(Cc2ccccc2)CC1)Nc1ccccc1Cl`, with -46.2%; and `CCOC(=O)c1ccc(NC2c3ccccc3C(=O)N2c2cccnc2)cc1` (centres unmarked), with -57%.

Consider `COc1ccc(NS(=O)(=O)c2cccc(C(=O)NNC(=O)c3ccccc3OC)c2)cc1`, for which the “hERG current change (%, negative = inhibition) at 10uM” value is recorded as -16.4%.

As to `COc1cc(OC)cc(C(=O)OCCNC(=O)Cn2cnc3c2c(=O)n(C)c(=O)n3C)c1`, the “hERG current change (%, negative = inhibition) at 10uM” value is 0.82%. In the case of `CCOC(=O)COc1ccc(C2CC(C)=NN2c2ccccc2)cc1` (centres unmarked), the “hERG current change (%, negative = inhibition) at 10uM” value is -0.31%.

For `CN(Cc1cccc2cnccc12)C(=O)CCc1nnc(CCc2ccccc2)o1`, the “hERG current change (%, negative = inhibition) at 10uM” value is -44.7%. As to `O=C(Cc1n[nH]c(=O)c2ccccc12)NC(c1ccccc1)c1ccccc1`, the “hERG current change (%, negative = inhibition) at 10uM” value is given as 6.6%. Then `CSCCC1NC(=O)N(CC(=O)N2CCc3ccccc3C2)C1=O` (centres unmarked), with -1.18%.

As to `CC(C)(CO)Nc1ccc([N+](=O)[O-])cc1[N+](=O)[O-]`, the “hERG current change (%, negative = inhibition) at 10uM” value was found to be -8.26%. Then `O=C(Cn1ccc(C(F)(F)F)n1)Nc1cccc(S(=O)(=O)N2CCCCC2)c1`, with -60.5%.

Consider `COc1ccc(-c2[nH]ncc2CN2CCCC(C(=O)c3cccc(OC)c3)C2)cc1` (centres unmarked), for which the “hERG current change (%, negative = inhibition) at 10uM” value is on record as -67.3%. As for `COc1nc2ccccc2nc1N1CCN(C)CC1`, the “hERG current change (%, negative = inhibition) at 10uM” value is on record as -23.9%. For the compound `O=S(=O)(c1ccc(F)cc1)N1CCN(c2nc(-c3cccnc3)nc3ccccc23)CC1`, the “hERG current change (%, negative = inhibition) at 10uM” value was -72%. The figure for `CCOC(=O)c1sc2nc(NC(=O)C(C)(C)C)sc2c1C` is -11.7%; for `Br.CCOC(=O)c1c(CSC(=N)N)n(-c2ccc(C)cc2)c2cc(Br)c(OC(C)=O)cc12` it is -65.4%. Regarding `CC(OC(=O)CCc1c[nH]c2ccccc12)C(=O)c1ccccc1` (centres unmarked), the “hERG current change (%, negative = inhibition) at 10uM” value was -17.8%. On to `COc1cccc(CC2(CO)CCCN(Cc3ccc(-c4ccco4)cc3)C2)c1` (centres unmarked), for which the “hERG current change (%, negative = inhibition) at 10uM” value was -3.75%. With `O=c1oc2ccccc2cc1-c1cn2ccccc2n1`, the “hERG current change (%, negative = inhibition) at 10uM” value is listed as 11.9%.

For the compound `O=C(O)C1=C[C@@H](c2ccc(C(F)(F)F)cc2)C[C@@H](OCc2ccc(CO)cc2)O1`, the “hERG current change (%, negative = inhibition) at 10uM” value is recorded as 16.7%. The figure for `COc1cc(NC(=O)CN(C)S(=O)(=O)c2ccc3c(c2)CCC(=O)N3)cc(OC)c1` is -23.9%; for `CC(Oc1ccc2c3c(c(=O)oc2c1)CCCC3)C(=O)NCC(O)c1ccccc1` (centres unmarked) it is 16.8%; for `O=C(Nc1cccnc1Cl)c1cc2c(s1)-c1ccccc1OC2` it is -3.48%. Take `Cc1ccc(C)c(NNC(N)=S)c1`: the “hERG current change (%, negative = inhibition) at 10uM” value is given as 14%. Then `O=C(c1ccc2c(c1)N(Cc1ccccc1)CCS2)N1CCC2(CC1)OCCO2`, with -56.1%; and `Cc1ccc2nc3c(c(N)c2c1)CCN3C.O=C(O)C(=O)O`, with -33.1%; and `CCOc1ccc(NC(=O)C2CCCN(c3nc(C)cc(C)n3)C2)cc1` (centres unmarked), with 12.4%. As to `CC(=O)n1cc([C@@H]2C=C(C(=O)NCc3ccccc3)O[C@H](OCCCCO)C2)c2ccccc21`, the “hERG current change (%, negative = inhibition) at 10uM” value is -78.3%. The figure for `COc1ccc(NC(=O)N(Cc2cc3cc(OC)ccc3[nH]c2=O)CC2CCCO2)cc1` (centres unmarked) is -31.6%; for `Cc1csc(C(C#N)C(=O)c2ccc(S(=O)(=O)N3CCCC3)cc2)n1` (centres unmarked) it is 5.45%; for `CCCCCC(=O)N1CCN(S(=O)(=O)c2ccc3c(c2)OCCO3)CC1` it is -61%.

For `COc1cc(-c2nc3c[n+](CC(=O)c4ccccc4)ccc3n2C)cc(OC)c1OC.[Br-]`, the “hERG current change (%, negative = inhibition) at 10uM” value is given as 0.461%. `CC(C)=CCN1CCN(Cc2ccc3nsnc3c2)CC1CCO` (centres unmarked): the “hERG current change (%, negative = inhibition) at 10uM” value is -19.4%. Consider `COc1ccc(C(=O)Nc2ccc3ccccc3n2)c(OC)c1OC`, for which the “hERG current change (%, negative = inhibition) at 10uM” value is recorded as 17.8%. In the case of `Cc1cccn(Cc2c(Cl)cccc2Cl)c1=O`, the “hERG current change (%, negative = inhibition) at 10uM” value is recorded as -9.53%. Turning to `Cc1ccc(C(=O)N2CCN(c3cccc(Cl)c3)CC2)cc1C`, the “hERG current change (%, negative = inhibition) at 10uM” value is -13.4%. The figure for `Cc1cc(N2CCN(c3ccccc3)CC2)n2nnnc2n1` is -3.56%. Then `O=C(CSc1nnc(NC(=O)c2ccco2)s1)NC1CCCC1`, with 18.6%; and `S=C(Nc1ccc(Cl)cc1)N(CCCN1CCOCC1)Cc1ccco1`, with -26%; and `COc1ccc(CC[NH+](C)CCCN2CC(c3ccccc3)CC2=O)cc1OC.O=C([O-])C(=O)[O-]` (centres unmarked), with -71.1%. Then `Cc1c(C(=O)N2CCCC2)c(S(=O)(=O)Nc2cccc(Br)c2)c(C)n1C`, with 6.99%; and `C=CCNC(=S)NNc1nc(Nc2ccccc2)nc(N2CCCCC2)n1`, with 10.3%; and `CCOC(=O)C(CCCCOc1ccc([N+](=O)[O-])cc1)C(=O)OCC`, with -54.8%.

On to `O=C(OCC(=O)N1CCCCCC1)c1cnc(Cl)c(Cl)c1`, for which the “hERG current change (%, negative = inhibition) at 10uM” value worked out at -2.83%.

`O=C(NCCc1cccc(F)c1)[C@@H]1CSC2c3ccccc3C(=O)N21` (some centres unmarked): the “hERG current change (%, negative = inhibition) at 10uM” value is given as -13.9%. The figure for `CCCN(CCC)CCCNC(=O)C(NS(=O)(=O)c1ccc2c(c1)CCC(=O)N2)c1ccccc1` (centres unmarked) is 20.5%; for `CCOc1ccc(-c2nnc(SCc3nc4ccccc4[nH]3)n2N)cc1` it is -34.3%; for `Cc1cccc(-c2nc3ccc(C(=O)NCCN4CCN(C)CC4)cc3nc2-c2cccc(C)c2)c1` it is -11.7%. `CN(C)S(=O)(=O)c1cccc(NC(=S)N(CCC#N)Cc2cccnc2)c1`: the “hERG current change (%, negative = inhibition) at 10uM” value was -7.37%. As for `O=C(CCCN1C(=O)/C(=C\c2ccccc2)SC1=S)Nc1ccc(O)cc1C(=O)O`, the “hERG current change (%, negative = inhibition) at 10uM” value is given as 18.1%. Then `COc1ccc(CCNC(=O)c2ccc(CN3CCC(Cc4ccccc4)CC3)cc2)cc1OC`, with -67.9%.

As for `Cc1cc(C)c2oc(C(=O)N3CCN(Cc4ccccc4)CC3)cc(=O)c2c1`, the “hERG current change (%, negative = inhibition) at 10uM” value is -42.9%. Turning to `Cc1ccc(C)c(-n2c(Cc3cc(=O)[nH]c(=O)[nH]3)nnc2SCC(=O)NCc2ccco2)c1`, the “hERG current change (%, negative = inhibition) at 10uM” value was 4.83%. The figure for `O=C1CCCN1CN(C(=O)c1ccc2c(c1)OCO2)c1cccc(Cl)c1` is -7.64%; for `CCOC(=O)C1=C(C)N(C)C(=O)NC1c1ccccc1OC` (centres unmarked) it is -12.1%; for `COc1ccc(NC(=O)c2ccc3c(c2)OCCO3)cc1OC` it is 9.47%. Then `COc1ccc(Nc2nccc(OC)c2C#N)cc1`, with -38.8%; and `CC1(C)Cc2c(cnn2-c2ccc(F)cc2)C(NC(=O)CCn2cncn2)C1` (centres unmarked), with -69.1%.

In the case of `O=C(NCc1ccccc1)C1=C[C@H](c2coc3ccccc3c2=O)C[C@H](OCc2ccc(CO)cc2)O1`, the “hERG current change (%, negative = inhibition) at 10uM” value is on record as -38.1%. The figure for `CCCCOc1ccc(C(=O)N2CCN(CC(=O)Nc3ccc(C)cc3)CC2)cc1OC` is -47.1%; for `CCOC(=O)c1sc(NC(=O)CSc2nnc(Cc3ccccc3)o2)c(C(=O)OCC)c1C` it is 9.46%. Then `CCCCN(CC)CCNC(=O)CN1C(=O)COc2ccc(S(=O)(=O)N3CCCC3)cc21`, with -3.34%; and `CCN(CC)CCNc1nc(-c2ccccc2)c2c(c1C#N)CC(C)(C)OC2`, with -66.4%. `Cc1ccccc1NC(=O)N1CCN(C/C=C/c2ccccc2)CC1`: the “hERG current change (%, negative = inhibition) at 10uM” value was -22.7%. As to `COc1ccc(/C=N/Nc2nc(-c3cccnc3)nc3ccccc23)cc1OC`, the “hERG current change (%, negative = inhibition) at 10uM” value amounted to -22.2%. For `O=C(CNC(=O)c1ccc(Cl)cc1Cl)OCN1C(=O)c2ccccc2C1=O`, the “hERG current change (%, negative = inhibition) at 10uM” value is 3.68%. Turning to `O=C(COc1ccc2ccccc2c1)N1CCN(Cc2ccncc2)CC1.O=C(O)C(=O)O`, the “hERG current change (%, negative = inhibition) at 10uM” value came out at -33.9%.

With `CC1CC(C)CN(CCCNC(=O)Cn2ncn3cccc3c2=O)C1` (centres unmarked), the “hERG current change (%, negative = inhibition) at 10uM” value was found to be -3.29%.

For `CS(=O)(=O)Nc1cccc(-c2cnc3ccccc3n2)c1`, the “hERG current change (%, negative = inhibition) at 10uM” value is -70.4%.

`O=C1CC(c2ccccc2)CC(O)=C1C=NCCN1CCN(Cc2ccccc2)CC1` (centres unmarked): the “hERG current change (%, negative = inhibition) at 10uM” value is -63.1%. For the compound `CC(=O)[C@@]1(O)CC[C@H]2[C@@H]3CCC4=CC(=O)CC[C@]4(C)[C@H]3CC[C@@]21C`, the “hERG current change (%, negative = inhibition) at 10uM” value is reported as 1.7%. Then `CC(=O)c1c(N2CCN(c3ccccc3)CC2)nc(=S)n(-c2ccccc2)c1C`, with -20.1%; and `Cc1nnc(SCc2nc3ccccc3s2)n1-c1ccccc1`, with 2.82%. The figure for `O=C(NCc1ccccc1)C1=C[C@@H](c2ccccc2)C[C@@H](OCc2ccc(CO)cc2)O1` is -14.4%.

With `C/C(=N\NC(=O)c1ccc(CSc2nncn2C)cc1)c1ccc(C#N)cc1`, the “hERG current change (%, negative = inhibition) at 10uM” value is listed as -26%. The figure for `COc1ccc(OC)c(NC(=O)NNC(=O)c2cc3occc3[nH]2)c1` is 14.3%; for `CC(NC(=O)c1ccco1)c1nc(-c2ccccc2Cl)no1` (centres unmarked) it is 3.9%; for `COc1cccc(CNC(=O)CSc2ccc(-c3ccco3)nn2)c1` it is 2.15%.

`CC(C)n1cnc2c(Nc3ccc(F)c(Cl)c3)nc(NCCO)nc21`: the “hERG current change (%, negative = inhibition) at 10uM” value is -39%.

In the case of `COc1cc(NC(=O)COC(=O)Cc2ccc(-c3ccccc3)cc2)cc(OC)c1`, the “hERG current change (%, negative = inhibition) at 10uM” value is listed as 3.6%.

For the compound `CC(=O)c1ccc(-c2nnc(CCC(=O)N(C)Cc3cccc4cnccc34)o2)s1`, the “hERG current change (%, negative = inhibition) at 10uM” value was -81.4%. Consider `CN(Cc1ccccc1)C(=O)CCC1CCN(C(=O)c2ccccc2C(F)(F)F)CC1`, for which the “hERG current change (%, negative = inhibition) at 10uM” value is reported as 8.38%. The figure for `COc1ccc(C(=O)C[n+]2cccc(C)c2C)cc1[N+](=O)[O-].[Br-]` is -13.2%; for `Cc1cc(=O)c2cc(C(=O)c3ccccc3)ccc2[nH]1` it is -4.4%. For `C/C=C/c1cc(CN2CCN(c3ccccc3)CC2)c(O)c(OC)c1`, the “hERG current change (%, negative = inhibition) at 10uM” value is -32%.

In the case of `COc1cccc(C2CC(c3ccc(NS(C)(=O)=O)cc3)=NN2C(=O)c2ccccc2)c1OC` (centres unmarked), the “hERG current change (%, negative = inhibition) at 10uM” value was -64.4%.
